Results taken from PubChem BioAssay AID1159580 (chemical genetic matrix, 2015).
About 2,000 (36%) of roughly 5,500 compounds were called active. Another 18% or so got no clear call; they are omitted. No stated cut-off is given here; in the data, active means normalized growth mostly below about 0.91 (no sharp cut-off); inconclusive means no clear call, values can overlap the other calls; inactive means mostly above about 0.92. The list shows a part of the results.

Assay: chemical genetic growth profiling, strain panel (AID 1159580);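 further: tested at 20 µM; growth read once vehicle control cultures reached saturation at 30 °C; 1 = growth at the plate median or of vehicle wells; lower values mean less growth of the strain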
Details: growth OD

Measured: normalized growth

Nc1ccc(C(=O)O)cc1
inactive: S. cerevisiae deletion strains, locus YJR066W, strain TOR1, active compounds read low 0.968 | S. cerevisiae deletion strains, locus YJR075W, strain HOC1, active compounds read low 1.01 | S. cerevisiae deletion strains, locus YKL009W, strain mrt4, active compounds read low 1.02 | S. cerevisiae deletion strains, locus YKL068W, active compounds read low 0.993 | S. cerevisiae deletion strains, locus YKL085W, strain MDH1 (second series), active compounds read low 0.998 | S. cerevisiae deletion strains, locus YKL085W, strain MDH1, active compounds read low 0.998 | S. cerevisiae deletion strains, locus YKL160W, strain elf1, active compounds read low 1.03 | S. cerevisiae deletion strains, locus YKL190W, strain CNB1, active compounds read low 0.996 | S. cerevisiae deletion strains, locus YKR001C, strain vps1, active compounds read low 1.01 | S. cerevisiae deletion strains, locus YKR026C, strain gcn3, active compounds read low 1.04 | S. cerevisiae deletion strains, locus YKR091W, strain srl3, active compounds read low 1.02 | S. cerevisiae deletion strains, locus YLL001W, strain dnm1, active compounds read low 1.03 | S. cerevisiae deletion strains, locus YLL026W, active compounds read low 1.04 | S. cerevisiae deletion strains, locus YLL041C, strain sdh2, active compounds read low 1.02 | S. cerevisiae deletion strains, locus YLR027C, strain aat2, active compounds read low 1.02 | S. cerevisiae deletion strains, locus YLR039C, strain RIC1, active compounds read low 0.996 | S. cerevisiae deletion strains, locus YLR058C, strain SHM2, active compounds read low 1.01 | S. cerevisiae deletion strains, locus YLR102C, strain apc9, active compounds read low 1.01 | S. cerevisiae deletion strains, locus YLR113W, strain HOG1, active compounds read low 1.01 | S. cerevisiae deletion strains, locus YLR221C, strain rsa3, active compounds read low 1.02 | S. cerevisiae deletion strains, locus YLR258W, strain gsy2, active compounds read low 1.01 | S. cerevisiae deletion strains, locus YLR262C, strain YPT6 (second series), active compounds read low 1.02 | S. cerevisiae deletion strains, locus YLR262C, strain YPT6, active compounds read low 1.07 | S. cerevisiae deletion strains, locus YLR268W, strain sec22, active compounds read low 1.02 | S. cerevisiae deletion strains, locus YLR320W, strain mms22, active compounds read low 1.01 | S. cerevisiae deletion strains, locus YLR330W, strain CHS5, active compounds read low 1.01 | S. cerevisiae deletion strains, locus YLR342W, strain FKS1 (second series), active compounds read low 1.02 | S. cerevisiae deletion strains, locus YLR342W, strain FKS1, active compounds read low 1.05 | S. cerevisiae deletion strains, locus YLR357W, strain rsc2, active compounds read low 1.03 | S. cerevisiae deletion strains, locus YLR370C, strain arc18, active compounds read low 1.02 | S. cerevisiae deletion strains, locus YLR371W, strain rom2, active compounds read low 1.01 | S. cerevisiae deletion strains, locus YLR384C, strain iki3, active compounds read low 1.01 | S. cerevisiae deletion strains, locus YLR418C, strain cdc73, active compounds read low 1.03 | S. cerevisiae deletion strains, locus YML016C, strain PPZ1, active compounds read low 1.01 | S. cerevisiae deletion strains, locus YML032C, strain rad52, active compounds read low 1.01 | S. cerevisiae deletion strains, locus YML120C, strain ndi1, active compounds read low 1.04 | S. cerevisiae deletion strains, locus YML124C, strain tub3, active compounds read low 1.01 | S. cerevisiae deletion strains, locus YMR058W, strain fet3, active compounds read low 1.04 | S. cerevisiae deletion strains, locus YMR078C, strain ctf18, active compounds read low 1.02 | S. cerevisiae deletion strains, locus YMR125W, strain sto1, active compounds read low 1.01 | S. cerevisiae deletion strains, locus YMR129W, active compounds read low 1.03 | S. cerevisiae deletion strains, locus YMR205C, strain PFK2, active compounds read low 1.03 | S. cerevisiae deletion strains, locus YMR223W, strain ubp8, active compounds read low 1.01 | S. cerevisiae deletion strains, locus YMR231W, strain pep5, active compounds read low 1.02 | S. cerevisiae deletion strains, locus YMR263W, strain SAP30, active compounds read low 1 | S. cerevisiae deletion strains, locus YMR307W, strain GAS1, active compounds read low 1.05 | S. cerevisiae deletion strains, locus YNL067W, strain RPL9B, active compounds read low 1 | S. cerevisiae deletion strains, locus YNL071W, strain lat1, active compounds read low 1.01 | S. cerevisiae deletion strains, locus YNL183C, strain NPR1, active compounds read low 0.953 | S. cerevisiae deletion strains, locus YNL209W, strain ssb2, active compounds read low 1.02 | S. cerevisiae deletion strains, locus YNL233W, strain BNI4, active compounds read low 1.01 | S. cerevisiae deletion strains, locus YNL248C, strain rpa49, active compounds read low 1.05 | S. cerevisiae deletion strains, locus YNL250W, strain rad50, active compounds read low 1.01 | S. cerevisiae deletion strains, locus YNL271C, strain bni1, active compounds read low 1.03 | S. cerevisiae deletion strains, locus YNL298W, strain CLA4, active compounds read low 1.01 | S. cerevisiae deletion strains, locus YNL307C, strain MCK1, active compounds read low 1.01 | S. cerevisiae deletion strains, locus YNL322C, strain KRE1 (second series), active compounds read low 1.01 | S. cerevisiae deletion strains, locus YNR049C, strain mso1, active compounds read low 1.02 | S. cerevisiae deletion strains, locus YNR052C, strain pop2, active compounds read low 1 | S. cerevisiae deletion strains, locus YOL006C, strain TOP1, active compounds read low 1.06 | S. cerevisiae deletion strains, locus YOL012C, strain htz1 2.07 | S. cerevisiae deletion strains, locus YOL147C, strain pex11, active compounds read low 1.01 | S. cerevisiae deletion strains, locus YOR001W, strain rrp6, active compounds read low 1.05 | S. cerevisiae deletion strains, locus YOR061W, strain CKA2, active compounds read low 1.01 | S. cerevisiae deletion strains, locus YOR069W, strain VPS5, active compounds read low 1.01 | S. cerevisiae deletion strains, locus YOR070C, strain gyp1, active compounds read low 1.01 | S. cerevisiae deletion strains, locus YOR080W, strain dia2, active compounds read low 1.04 | S. cerevisiae deletion strains, locus YOR083W, strain WHI5, active compounds read low 1.05 | S. cerevisiae deletion strains, locus YOR106W, strain vam3, active compounds read low 1.04 | S. cerevisiae deletion strains, locus YOR136W, strain idh2, active compounds read low 1.02 | S. cerevisiae deletion strains, locus YOR144C, strain elg1, active compounds read low 1.01 | S. cerevisiae deletion strains, locus YOR184W, strain ser1, active compounds read low 1.02 | S. cerevisiae deletion strains, locus YOR231W, strain MKK1, active compounds read low 1.01 | S. cerevisiae deletion strains, locus YOR265W, strain rbl2, active compounds read low 1.01 | S. cerevisiae deletion strains, locus YOR270C, strain vph1, active compounds read low 1.07 | S. cerevisiae deletion strains, locus YOR290C, strain snf2, active compounds read low 1.01 | S. cerevisiae deletion strains, locus YOR316C, strain cot1, active compounds read low 1.01 | S. cerevisiae deletion strains, locus YPL051W, strain arl3, active compounds read low 1.04 | S. cerevisiae deletion strains, locus YPL078C, strain atp4, active compounds read low 1.05 | S. cerevisiae deletion strains, locus YPL106C, strain sse1, active compounds read low 1.03 | S. cerevisiae deletion strains, locus YPL240C, strain hsp82, active compounds read low 1.01 | S. cerevisiae deletion strains, locus YPL256C, strain CLN2, active compounds read low 1.02 | S. cerevisiae deletion strains, locus YPR119W, strain clb2, active compounds read low 1 | S. cerevisiae deletion strains, locus YPR141C, strain kar3, active compounds read low 1.01 | S. cerevisiae deletion strains, locus YPR163C, strain tif3, active compounds read low 1.02 | S. cerevisiae deletion strains, locus YPR167C, strain met16, active compounds read low 1.02 | S. cerevisiae deletion strains, strain wtn01, active compounds read low 1.02 | S. cerevisiae strains, strain wild type, active compounds read low 1
